Holding throughout (conditions): compound concentration in added solution (µM; 5 µl added to 20 µl cells): 10; 18 h
The test system of assay [1] is A431. The experiment in a line: LBPA endosome anti-LBPA integrated intensity (sum per cell), Z-score; higher = more LBPA staining. An outline of the steps: (§1)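 Duplicate 384-well imaging plates were prepared with 5 µl of 10 µM compound solution per well, and 3,500 HeLa MZ or A431 cells in 20 µl were added on top. Following 18 h of incubation and fixation in 4% PFA, cells received 6C4 anti-LBPA antibody, filipin, propidium iodide and CellTracker green. Four images per well at 20× were segmented in MetaXpress to yield per-cell integrated LBPA or filipin intensity, whole-cell or within LBPA endosomes. These intensities are reported as Z-scores normalised in AcuityXpress.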

For assay [2], the system named is HeLa MZ. Described as above. An outline of the steps:
as §1

For assay [3], the system named is A431. Kind of assay: whole-cell filipin (free cholesterol) integrated intensity, Z-score; higher = more cholesterol staining. An outline of the steps:
as §1

The subject of assay [4] is HeLa MZ. The assay is described as above. The procedure, abridged: as §1
In assay [5] the test system is A431. The experiment in a line: filipin (cholesterol) integrated intensity within LBPA endosomes, Z-score; higher = more cholesterol in LBPA endosomes. An outline of the steps:
as §1

In assay [6] the test system is HeLa MZ. Described as above. An outline of the steps: as §1

Where a name gives a salt, the structure may show the parent alone.

As to `CCN1CCCC(OC(=O)C(c2ccccc2)c2ccccc2)C1` (centres undefined) [Piperidolate hydrochloride], the figures for the “LBPA endosome anti-LBPA integrated intensity (z-score)” value in the assay on A431 [1] and in the assay with HeLa MZ [2] were 1.4 and 1.47, respectively. Moreover, the “whole-cell filipin (z-score)” value in the assay on A431 [3] came to 1.77; with HeLa MZ [4] it was 1.11. In addition, the figures for the “filipin (z-score)” value with A431 [5] and in the assay on HeLa MZ [6] were 1.7 and 0.861, respectively.
For `COc1ncnc(NS(=O)(=O)c2ccc(N)cc2)c1OC` [Sulfadoxine], the results for the “LBPA endosome anti-LBPA integrated intensity (z-score)” value with A431 [1] and with HeLa MZ [2] were -0.426 and -0.662, respectively. Also, the “whole-cell filipin (z-score)” value was 0.0314 with A431 [3] and -0.436 in the assay on HeLa MZ [4]. Moreover, the “filipin (z-score)” value is -0.379 with A431 [5] and -0.505 with HeLa MZ [6].
`O=C1CCc2ccc(OCCCCN3CCN(c4cccc(Cl)c4Cl)CC3)cc2N1` [Aripiprazole]: the “LBPA endosome anti-LBPA integrated intensity (z-score)” value in the assay with A431 [1] came out at 3.32; in the assay on HeLa MZ [2] it was 2.8. In addition, the “whole-cell filipin (z-score)” value in the assay with A431 [3] came out at 2.88; with HeLa MZ [4], 2.45. Moreover, the “filipin (z-score)” value in the assay on A431 [5] was 3.23; with HeLa MZ [6], 4.07.
With `NS(=O)(=O)c1cc2c(cc1Cl)N=C(CSCc1ccccc1)NS2(=O)=O` [Benzthiazide], the entries for the “LBPA endosome anti-LBPA integrated intensity (z-score)” value with A431 [1] and in the assay on HeLa MZ [2] were -0.596 and -0.997, respectively. Besides, the figures for the “whole-cell filipin (z-score)” value with A431 [3] and with HeLa MZ [4] were -0.0125 and -0.328, respectively. Moreover, the “filipin (z-score)” value is -0.513 in the assay on A431 [5] and -0.593 in the assay with HeLa MZ [6].
Take `CC[N+](CC)(CC)CCC(O)(c1ccccc1)C1CCCCC1` (centres undefined) [Tridihexethyl chloride]: the “LBPA endosome anti-LBPA integrated intensity (z-score)” value in the assay with A431 [1] was -0.607; in the assay on HeLa MZ [2], -0.578. The figures for the “whole-cell filipin (z-score)” value in the assay with A431 [3] and in the assay with HeLa MZ [4] were -0.338 and -0.512, respectively. For the same compound, the “filipin (z-score)” value with A431 [5] was -0.437; with HeLa MZ [6], -0.697.
On to `O=C1c2ccccc2S(=O)(=O)N1CCCCN1CCN(c2ncccn2)CC1` [Ipsapirone], for which the “LBPA endosome anti-LBPA integrated intensity (z-score)” value in the assay on A431 [1] was -0.419; in the assay on HeLa MZ [2] it was 0.911. In addition, the entries for the “whole-cell filipin (z-score)” value in the assay with A431 [3] and in the assay with HeLa MZ [4] were -0.664 and -0.262, respectively. Besides, the “filipin (z-score)” value in the assay on A431 [5] is -0.426; in the assay on HeLa MZ [6], 0.0372.
Consider `CC(=O)OCC(CCn1cnc2cnc(N)nc21)COC(C)=O` [Famciclovir], for which the “LBPA endosome anti-LBPA integrated intensity (z-score)” value is -0.437 in the assay with A431 [1] and -0.227 in the assay with HeLa MZ [2]. Moreover, the figures for the “whole-cell filipin (z-score)” value in the assay with A431 [3] and in the assay with HeLa MZ [4] were -0.465 and -0.311, respectively. In addition, the “filipin (z-score)” value was -0.431 in the assay with A431 [5] and -0.386 in the assay with HeLa MZ [6].
Regarding `Nc1nc(NC2CC2)c2ncn([C@H]3C=C[C@@H](CO)C3)c2n1` [Abacavir Sulfate], the “LBPA endosome anti-LBPA integrated intensity (z-score)” value with A431 [1] is -0.557; in the assay with HeLa MZ [2] it was -0.156. The figures for the “whole-cell filipin (z-score)” value with A431 [3] and in the assay with HeLa MZ [4] were -0.517 and -0.596, respectively. In addition, the “filipin (z-score)” value in the assay with A431 [5] was -0.478; in the assay on HeLa MZ [6], -0.612.
Consider `CC1(C)O[C@@H]2C[C@H]3[C@@H]4CCC5=CC(=O)CC[C@]5(C)[C@@]4(F)[C@@H](O)C[C@]3(C)[C@]2(C(=O)CCl)O1` [Halcinonide], for which the “LBPA endosome anti-LBPA integrated intensity (z-score)” value in the assay with A431 [1] is -0.266; with HeLa MZ [2], -0.708. In addition, the “whole-cell filipin (z-score)” value in the assay on A431 [3] is -0.0733; in the assay on HeLa MZ [4], 0.0912. The “filipin (z-score)” value was -0.203 with A431 [5] and -0.18 with HeLa MZ [6].
With `O=C1C(CC[S+]([O-])c2ccccc2)C(=O)N(c2ccccc2)N1c1ccccc1` (centres undefined) [Sulfinpyrazone], the “LBPA endosome anti-LBPA integrated intensity (z-score)” value is -0.368 with A431 [1] and 0.025 in the assay with HeLa MZ [2]. The “whole-cell filipin (z-score)” value in the assay on A431 [3] is 0.303; with HeLa MZ [4], -0.59. Also, the “filipin (z-score)” value in the assay on A431 [5] is -0.319; in the assay with HeLa MZ [6], -0.446.
`O=C(O)CN(CCN(CC(=O)O)CC(=O)O)CCN(CC(=O)O)CC(=O)O` [Pentetic acid]: the “LBPA endosome anti-LBPA integrated intensity (z-score)” value in the assay with A431 [1] is -0.425; in the assay with HeLa MZ [2], -1.12. Besides, the “whole-cell filipin (z-score)” value is -0.45 in the assay on A431 [3] and -0.669 in the assay with HeLa MZ [4]. The “filipin (z-score)” value in the assay with A431 [5] is -0.443; with HeLa MZ [6], -0.521.
Regarding `Clc1ccc(CSC(Cn2ccnc2)c2ccc(Cl)cc2Cl)cc1` (centres undefined) [Sulconazole nitrate], the “LBPA endosome anti-LBPA integrated intensity (z-score)” value stood at 0.249 in the assay with A431 [1] and 1.59 in the assay on HeLa MZ [2]. Also, the “whole-cell filipin (z-score)” value turned out to be 1.22 in the assay on A431 [3] and 1.32 with HeLa MZ [4]. For the same compound, the “filipin (z-score)” value worked out at 0.361 in the assay with A431 [5] and 0.461 with HeLa MZ [6].
Turning to `N#CC(c1ccc(Cl)cc1)c1c(Cl)cc(-n2ncc(=O)[nH]c2=O)cc1Cl` (centres undefined) [Diclazuril], the “LBPA endosome anti-LBPA integrated intensity (z-score)” value with A431 [1] is -0.281; in the assay on HeLa MZ [2], 0.505. In addition, the “whole-cell filipin (z-score)” value in the assay with A431 [3] came to 0.197; in the assay on HeLa MZ [4] it was 0.559. Also, the “filipin (z-score)” value in the assay with A431 [5] was -0.215; in the assay with HeLa MZ [6], -0.204.
On to `O=c1n(CCCN2CCN(c3cccc(Cl)c3)CC2)nc2ccccn12` [Trazodone hydrochloride], for which the “LBPA endosome anti-LBPA integrated intensity (z-score)” value was determined as 0.505 in the assay on A431 [1] and 2.35 in the assay on HeLa MZ [2]. For the same compound, the “whole-cell filipin (z-score)” value in the assay with A431 [3] stood at 0.713; in the assay on HeLa MZ [4] it was 1.12. For the same compound, the “filipin (z-score)” value is 0.872 in the assay on A431 [5] and 1.04 in the assay with HeLa MZ [6].
Turning to `Clc1ccc(C(Cn2ccnc2)OCc2csc3c(Cl)cccc23)c(Cl)c1` (centres undefined) [Sertaconazole nitrate], the “LBPA endosome anti-LBPA integrated intensity (z-score)” value with A431 [1] was -0.364; in the assay with HeLa MZ [2] it was 1.08. Besides, the “whole-cell filipin (z-score)” value in the assay with A431 [3] stood at 0.486; in the assay on HeLa MZ [4], 1.1. The “filipin (z-score)” value in the assay with A431 [5] is -0.139; in the assay with HeLa MZ [6], 0.708.
Consider `CCN(CC)Cc1cc(Nc2ccnc3cc(Cl)ccc23)ccc1O` [Amodiaquin dihydrochloride dihydrate], for which the “LBPA endosome anti-LBPA integrated intensity (z-score)” value in the assay with A431 [1] turned out to be 2.13; in the assay on HeLa MZ [2], 2.23. In addition, the “whole-cell filipin (z-score)” value in the assay with A431 [3] is 0.894; in the assay with HeLa MZ [4], -0.209. For the same compound, the “filipin (z-score)” value was determined as 1.78 in the assay with A431 [5] and 1.72 in the assay with HeLa MZ [6].
On to `NS(=O)(=O)c1cc(C2(O)NC(=O)c3ccccc32)ccc1Cl` (centres undefined) [Chlorthalidone], for which the “LBPA endosome anti-LBPA integrated intensity (z-score)” value with A431 [1] is -0.286; with HeLa MZ [2] it was -0.349. Also, the “whole-cell filipin (z-score)” value with A431 [3] was -0.587; in the assay on HeLa MZ [4], -0.924. Besides, the “filipin (z-score)” value was -0.516 in the assay with A431 [5] and -0.608 in the assay with HeLa MZ [6].
`C[C@]12CC[C@@H]3c4ccc(O)cc4C[C@@H](CCCCCCCCC[S+]([O-])CCCC(F)(F)C(F)(F)F)[C@H]3[C@@H]1CC[C@@H]2O` (some centres undefined) [Fulvestrant]: the “LBPA endosome anti-LBPA integrated intensity (z-score)” value amounted to 1.44 in the assay on A431 [1] and 1.71 in the assay with HeLa MZ [2]. In addition, the “whole-cell filipin (z-score)” value with A431 [3] came out at 1.52; in the assay with HeLa MZ [4], 1.48. Also, the “filipin (z-score)” value was found to be 1.64 in the assay with A431 [5] and 2.16 in the assay on HeLa MZ [6].
On to `Cc1ncc(C[n+]2csc(CCO)c2C)c(N)n1` [Thiamine hydrochloride], for which the results for the “LBPA endosome anti-LBPA integrated intensity (z-score)” value in the assay with A431 [1] and with HeLa MZ [2] were -0.398 and -0.0332, respectively. In addition, the “whole-cell filipin (z-score)” value with A431 [3] is 0.0289; in the assay on HeLa MZ [4], -0.0399. For the same compound, the “filipin (z-score)” value in the assay on A431 [5] was -0.382; in the assay with HeLa MZ [6], -0.539.

These data come from the supplement of paper PMC6607015.
